Measured values from PubChem BioAssay (NCI).
Compounds without any hit were thinned out: in the full panel of roughly 83,000, 20% have a hit.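 Each cell line was grown in a 96-well plate and treated with one concentration of compound for 48 hours. Values below 10 were considered active.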 The source made the active and inactive calls.

Assays:
Experiment in all cases: NCI-60 one-dose screen, 48 h (100 = growth as untreated, 0 = no growth, -100 = all killed)
HCT-15 colon = settings: 10 µM unless noted
HT29 colon = settings: 10 µM unless noted
SNB-75 CNS = settings: 10 µM unless noted
SNB-19 CNS = settings: 10 µM unless noted
U251 CNS = settings: 10 µM unless noted
PC-3 prostate = settings: 10 µM unless noted
SK-MEL-5 melanoma = settings: 10 µM unless noted
UACC-62 melanoma = settings: 10 µM unless noted
LOX IMVI melanoma = settings: 10 µM unless noted
SK-MEL-28 melanoma = settings: 10 µM unless noted
SK-MEL-2 melanoma = settings: 10 µM unless noted
EKVX NSCLC = settings: 10 µM unless noted
SN12C renal = settings: 10 µM unless noted
UO-31 renal = settings: 10 µM unless noted
TK-10 renal = settings: 10 µM unless noted
ACHN renal = settings: 10 µM unless noted
A498 renal = settings: 10 µM
HL-60(TB) leukemia = settings: 10 µM unless noted
CCRF-CEM leukemia = settings: 10 µM unless noted

Measured: growth

COC(=O)[C@@H](C)C[C@H](Cc1ccccc1)NC(=O)c1csc([C@@H](C[C@H](C(C)C)N(C)C(=O)[C@@H](NC(=O)[C@H]2CCCCN2C)C(C(F)(F)F)C(F)(F)F)OC(C)=O)n1
inactive: HCT-15 colon 22.3% | HT29 colon 14.4% | SNB-75 CNS 14.9% | SNB-19 CNS 23.2% | PC-3 prostate 27.2% | UACC-62 melanoma 26.4% | LOX IMVI melanoma 13.5% | SK-MEL-28 melanoma 71.5% | SK-MEL-2 melanoma 34.5% | EKVX NSCLC 40.4% | SN12C renal 28.3% | UO-31 renal 33.1% | TK-10 renal 28.5% | ACHN renal 28.2%
active: U251 CNS 3.74% | SK-MEL-5 melanoma -18.5% | A498 renal -4.49% | HL-60(TB) leukemia -33.7% | CCRF-CEM leukemia 4.93%

CC(=O)O[C@H](C[C@H](C(C)C)N(C)C(=O)[C@@H](NC(=O)[C@H]1CCCCN1C)C(C)C)c1nc(C(=O)N[C@@H](Cc2ccccc2)C[C@H](C)C(=O)O)c(C)s1
active: HT29 colon 3.99% | U251 CNS 8.94% | SK-MEL-5 melanoma -33.1% | A498 renal -8.24% | HL-60(TB) leukemia -8.97%
inactive: HCT-15 colon 16.5% | SNB-75 CNS 49.6% | SNB-19 CNS 38.5% | PC-3 prostate 21.3% | UACC-62 melanoma 48.1% | LOX IMVI melanoma 26.6% | SK-MEL-28 melanoma 62.7% | SK-MEL-2 melanoma 61.5% | EKVX NSCLC 40.9% | SN12C renal 34.6% | UO-31 renal 58.9% | TK-10 renal 36.9% | ACHN renal 26.6% | CCRF-CEM leukemia 10.8%

CC(=O)O[C@H](C[C@H](C(C)C)N(C)C(=O)[C@@H](NC(=O)[C@H]1CCCCN1C)C(C)(C)C)c1nc(C(=O)N[C@@H](Cc2ccccc2)C[C@H](C)C(=O)O)cs1
inactive: SNB-75 CNS 17% | SNB-19 CNS 23.4% | U251 CNS 11.1% | PC-3 prostate 25.1% | UACC-62 melanoma 26.2% | LOX IMVI melanoma 14.3% | SK-MEL-28 melanoma 52.6% | SK-MEL-2 melanoma 21.8% | EKVX NSCLC 39.7% | SN12C renal 17.9% | UO-31 renal 43% | TK-10 renal 52.6% | ACHN renal 29%
active: HCT-15 colon 5.59% | HT29 colon 1.32% | SK-MEL-5 melanoma -50.6% | A498 renal -6.47% | HL-60(TB) leukemia -26% | CCRF-CEM leukemia 1.05%

COc1ccc(Nc2ccc([N+](=O)[O-])cc2[N+](=O)[O-])cc1CN(CCCl)CCCl
inactive: HCT-15 colon 27.7% | HT29 colon 13.2% | SNB-75 CNS 33.7% | SNB-19 CNS 22.3% | U251 CNS 29.6% | PC-3 prostate 46.8% | SK-MEL-5 melanoma 57.2% | UACC-62 melanoma 12.1% | SK-MEL-28 melanoma 73.6% | SK-MEL-2 melanoma 42.9% | EKVX NSCLC 70.7% | SN12C renal 21.4% | UO-31 renal 31.4% | TK-10 renal 56.7% | ACHN renal 15.2% | A498 renal 18.5%
active: LOX IMVI melanoma 3.66% | HL-60(TB) leukemia -17.7% | CCRF-CEM leukemia 2.14%

Nc1c(F)cc(-c2nc3cc(F)ccc3[se]2)cc1Br
inactive: HCT-15 colon 18.5% | SNB-75 CNS 73.4% | SNB-19 CNS 94.5% | U251 CNS 87.5% | PC-3 prostate 66.4% | SK-MEL-5 melanoma 50% | UACC-62 melanoma 47.5% | LOX IMVI melanoma 90.1% | SK-MEL-28 melanoma 106% | SK-MEL-2 melanoma 90.5% | EKVX NSCLC 32.7% | SN12C renal 88.1% | UO-31 renal 60.1% | ACHN renal 27.5% | A498 renal 31.4% | HL-60(TB) leukemia 95.9% | CCRF-CEM leukemia 95.5%
active: HT29 colon 5.05% | TK-10 renal -4.6%

COC(=O)[C@@H](C)C[C@H](Cc1ccccc1)NC(=O)c1csc(CC[C@H](C(C)C)N(C)C(=O)[C@@H](NC(=O)[C@H]2CCCCN2C)C(C)C)n1
inactive: HCT-15 colon 10.9% | SNB-75 CNS 42.6% | SNB-19 CNS 35.4% | U251 CNS 14.8% | PC-3 prostate 27.6% | UACC-62 melanoma 40.7% | LOX IMVI melanoma 28.6% | SK-MEL-28 melanoma 63.2% | SK-MEL-2 melanoma 35.7% | EKVX NSCLC 40.8% | SN12C renal 36.5% | UO-31 renal 48.8% | TK-10 renal 60.5% | ACHN renal 45.2% | CCRF-CEM leukemia 13.8%
active: HT29 colon 3.34% | SK-MEL-5 melanoma -19.5% | A498 renal 0.74% | HL-60(TB) leukemia -34.4%

O=C1NC(=O)C(=Cc2ccc(OCCCCC3CCCCC3)c(Cl)c2)C(=O)N1
inactive: HCT-15 colon 98.5% | HT29 colon 92.3% | SNB-75 CNS 96.2% | SNB-19 CNS 100% | U251 CNS 81.7% | PC-3 prostate 88.4% | SK-MEL-5 melanoma 98.3% | UACC-62 melanoma 98.3% | LOX IMVI melanoma 56.1% | SK-MEL-28 melanoma 111% | SK-MEL-2 melanoma 89.5% | EKVX NSCLC 95.9% | SN12C renal 77.3% | UO-31 renal 81.2% | TK-10 renal 94.1% | ACHN renal 104% | A498 renal 82.7% | HL-60(TB) leukemia 92.8% | CCRF-CEM leukemia 90.1%

COC(=O)CC12CC(NC(=O)c3csc([C@@H](C[C@H](C(C)C)N(C)C(=O)[C@@H](NC(=O)[C@H]4CCCCN4C)C(C)C)OC(C)=O)n3)(C1)C2
inactive: HCT-15 colon 11.8% | SNB-75 CNS 59% | SNB-19 CNS 37.8% | U251 CNS 17.3% | PC-3 prostate 30.2% | UACC-62 melanoma 49.7% | LOX IMVI melanoma 23.3% | SK-MEL-28 melanoma 59.4% | SK-MEL-2 melanoma 51.6% | EKVX NSCLC 38.6% | SN12C renal 25.4% | UO-31 renal 55.2% | TK-10 renal 50.5% | ACHN renal 17.2% | CCRF-CEM leukemia 13.6%
active: HT29 colon 5.49% | SK-MEL-5 melanoma -30.2% | A498 renal 5.32% | HL-60(TB) leukemia -29.6%

CCOC(=O)[C@@H](C)C[C@H](Cc1ccccc1)NC(=O)c1csc([C@@H](C[C@H](C(C)C)N(C)C(=O)[C@H](CC)NC(=O)[C@H]2CCCCN2C)OC(C)=O)n1
inactive: SNB-75 CNS 25.4% | SNB-19 CNS 19.7% | U251 CNS 11.7% | PC-3 prostate 23.8% | UACC-62 melanoma 30.9% | SK-MEL-28 melanoma 61.8% | SK-MEL-2 melanoma 26.8% | EKVX NSCLC 38.6% | SN12C renal 19.1% | UO-31 renal 33.7% | TK-10 renal 69.6% | ACHN renal 25.9%
active: HCT-15 colon 9.87% | HT29 colon 4.72% | SK-MEL-5 melanoma -52.9% | LOX IMVI melanoma 9.39% | A498 renal -13.5% | HL-60(TB) leukemia -26.4% | CCRF-CEM leukemia 3.51%

CC(=O)O[C@H](C[C@H](C(C)C)N(C)C(=O)[C@@H](NC(=O)[C@H]1CCCCN1C)C(C)C)c1nc(C(=O)N[C@@H](Cc2ccccc2)C[C@H](C)C(=O)O)c(C(C)C)s1
inactive: SNB-75 CNS 22.6% | SNB-19 CNS 27.6% | U251 CNS 15.4% | PC-3 prostate 29.9% | UACC-62 melanoma 31.1% | LOX IMVI melanoma 10.5% | SK-MEL-28 melanoma 60.9% | SK-MEL-2 melanoma 23.6% | EKVX NSCLC 39.3% | SN12C renal 16.6% | UO-31 renal 41.5% | TK-10 renal 61.6% | ACHN renal 27.3%
active: HCT-15 colon 8.7% | HT29 colon 2.43% | SK-MEL-5 melanoma -43.9% | A498 renal -8.17% | HL-60(TB) leukemia -41.4% | CCRF-CEM leukemia 3.84%

N#C[S-].[Au+].c1ccc(CN2[CH-]N(Cc3ccccc3)C(c3ccccc3)=C2c2ccccc2)cc1
inactive: HCT-15 colon 13.8% | SNB-75 CNS 43.6% | SNB-19 CNS 16.1% | SK-MEL-28 melanoma 20.8% | EKVX NSCLC 12.6% | TK-10 renal 17.6%
active: HT29 colon 7.04% | U251 CNS 5.57% | PC-3 prostate 7.2% | SK-MEL-5 melanoma -36.5% | UACC-62 melanoma 3.87% | LOX IMVI melanoma 7.61% | SK-MEL-2 melanoma -1.84% | SN12C renal 6.67% | UO-31 renal 4.03% | ACHN renal 2.08% | A498 renal -37.3% | HL-60(TB) leukemia -44.1% | CCRF-CEM leukemia 1.1%

CN1CCC(c2c[nH]c3ccccc23)C1 (stereo not given)
inactive: HCT-15 colon 102% | HT29 colon 100% | SNB-75 CNS 95.5% | SNB-19 CNS 95.2% | U251 CNS 98.2% | PC-3 prostate 112% | SK-MEL-5 melanoma 130% | UACC-62 melanoma 107% | LOX IMVI melanoma 88.2% | SK-MEL-28 melanoma 107% | SK-MEL-2 melanoma 87.5% | EKVX NSCLC 98.1% | SN12C renal 124% | UO-31 renal 69.1% | TK-10 renal 154% | ACHN renal 96.2% | A498 renal 113% | HL-60(TB) leukemia 104% | CCRF-CEM leukemia 98.7%

CC[C@H](C)[C@@H]([C@@H](CC(=O)N1CCC[C@H]1[C@H](OC)[C@@H](C)C(=O)N[C@H](C)[C@@H](O)c1ccccc1)OC)N(C)C(=O)[C@@H](NC(=O)[C@@H](NC)C(C)C)C(C)C
inactive: HCT-15 colon 17.2% | SNB-75 CNS 39% | SNB-19 CNS 45.4% | PC-3 prostate 29.1% | UACC-62 melanoma 47.3% | LOX IMVI melanoma 19.6% | SK-MEL-28 melanoma 63.5% | SK-MEL-2 melanoma 41.8% | EKVX NSCLC 41.7% | SN12C renal 36.7% | UO-31 renal 40.6% | TK-10 renal 47.2% | ACHN renal 29.3% | CCRF-CEM leukemia 20.8%
active: HT29 colon 3.65% | U251 CNS 6.43% | SK-MEL-5 melanoma -37.6% | A498 renal -11.7% | HL-60(TB) leukemia -20.2%

[Cl][Hg][c]1cc[c]([Hg][Cl])o1
active: HCT-15 colon -47.3% | U251 CNS -40.8% | LOX IMVI melanoma -10.3% | UO-31 renal 3.18% | ACHN renal 3.3% | CCRF-CEM leukemia 4.4%
inactive: HT29 colon 30.9% | SNB-75 CNS 54.4% | SNB-19 CNS 15.4% | PC-3 prostate 51.3% | SK-MEL-5 melanoma 39.7% | UACC-62 melanoma 47.1% | SK-MEL-28 melanoma 49.1% | SK-MEL-2 melanoma 57.9% | EKVX NSCLC 20.5% | SN12C renal 34.9% | TK-10 renal 41.8% | A498 renal 109% | HL-60(TB) leukemia 22.5%

CCCCCCCCCCCCNC(c1ccccc1)C(O)c1ccccc1 (stereo not given)
inactive: HCT-15 colon 66.6% | HT29 colon 52% | SNB-75 CNS 106% | SNB-19 CNS 87.4% | U251 CNS 32% | PC-3 prostate 79.2% | SK-MEL-5 melanoma 96.7% | UACC-62 melanoma 96.7% | LOX IMVI melanoma 49.8% | SK-MEL-28 melanoma 97.4% | SK-MEL-2 melanoma 92.8% | EKVX NSCLC 92.6% | SN12C renal 68.5% | UO-31 renal 72% | TK-10 renal 98.8% | ACHN renal 67.4% | A498 renal 116% | HL-60(TB) leukemia 66.8% | CCRF-CEM leukemia 63.1%
